Bioassay records deposited in PubChem BioAssay by National Center for Advancing Translational Sciences (NCATS).
Only some compounds are listed: those with a hit (about 15% of all), similar ones and a draw of the others.
ELG1 repair inh: qHTS screen for small molecules that inhibit ELG1-dependent DNA repair in human embryonic kidney (HEK293T) cells expressing luciferase-tagged ELG1. HEK293T ELG1-luciferase reporter, luminescence, 16 h; DNA damage induced by 5-fluorouridine. Potency, µM (titrated, usually from 46.1 µM), for the others: at the top dose activity change, negative = inhibition, usual class: inhibitors. actives 2.3% (n = 330,000); further: nearly all actives have a fitted effect of over 55% in size
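In this reporter screen, reduction of luminescence relative to DMSO vehicle indicated activity. Compounds and 5-fluorouridine were added together to 2,000 cells per well, incubated for 16 hr at 37 °C, then developed with ONE-Glo.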
Gal4-VP16 FLuc: VP16 counterscreen qHTS for inhibitors of ROR gamma transcriptional activity; Drosophila S2 Gal4-VP16 UAS-luciferase, luminescence, 20 h; Potency, µM (titrated, usually from 53.6 µM), inactives show at the top dose activity, negative = inhibition, usual class: inhibitors; actives 3.5% (n = 310,000); AID 2546, 2010;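 further: Gal4-VP16 expression switched on by copper sulfate through the metallothionein promoter; nearly all actives have a fitted effect of over 50% in size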
TDP1 cell noCPT: qHTS for Inhibitors of human tyrosyl-DNA phosphodiesterase 1 (TDP1): qHTS in cells in absence of CPT. actives 15% (n = 420,000). Potency, µM (series often up to 46.2 µM), without a hit: at the highest dose activity change, negative = growth inhibition, usual class: inhibitors. DT40 Tdp1-/- hTDP1 cells, no CPT, ATP luminescence, 48 h. AID 686978, 2013; further: nearly all actives have a fitted effect of over 55% in size
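DT40 Tdp1-/-;hTDP1 cells, no CPT (DMSO vehicle only), 400 cells/well; compounds pin-transferred; ≥48 hr, 37 °C; CellTiter-Glo 30 min RT dark, luminescence read.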
DT40 TDP1 CPT: qHTS for Inhibitors of human tyrosyl-DNA phosphodiesterase 1 (TDP1): qHTS in cells in presence of CPT; chicken DT40 Tdp1-/-;hTDP1 cells + 20 nM CPT, ATP luminescence, 48 h; AID 686979, 2013; actives 12% (n = 420,000); Potency, µM (titrated, usually from 46.2 µM), without a hit: top-dose activity change, negative = growth inhibition, actives largely listed as inhibitors; further: nearly all actives have a fitted effect of over 55% in size
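Chicken DT40 Tdp1-/- cells complemented with human TDP1, 400 cells/well, exposed to compounds plus 20 nM camptothecin for at least 48 h at 37 C; viability read as ATP content by CellTiter-Glo luminescence.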
RORgamma inh: qHTS for inhibitors of ROR gamma transcriptional activity; Nuclear receptor ROR-gamma (Mus musculus), P51450; Potency, µM (highest dose often 53.6 µM), for inactives: top-dose activity change, negative = inhibition, actives largely listed as inhibitors; AID 2551, 2010; Drosophila S2 Gal4-RORgamma UAS-luciferase reporter, 20 h; actives 5.4% (n = 310,000); further: nearly all actives have a fitted effect of over 60% in size
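In this cell-based reporter format, copper sulfate (700 uM final) drives Gal4–ROR gamma fusion expression from a metallothionein promoter in Drosophila Schneider cells; compounds preincubated 1 hr, reporter read after 20 hr at ambient temperature.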
12-LOX inh: Primary qHTS assay for inhibitors of human arachidonate 12S-lipoxygenase (ALOX12): Round 2; purified 12hLO, xylenol orange hydroperoxide absorbance; actives 1.1% (n = 580,000); Potency, µM (titrated, usually from 108 µM), inactives show at the highest dose activity change, negative = inhibition, actives largely listed as inhibitors
Target sequence (P18054 whole entry, looked up): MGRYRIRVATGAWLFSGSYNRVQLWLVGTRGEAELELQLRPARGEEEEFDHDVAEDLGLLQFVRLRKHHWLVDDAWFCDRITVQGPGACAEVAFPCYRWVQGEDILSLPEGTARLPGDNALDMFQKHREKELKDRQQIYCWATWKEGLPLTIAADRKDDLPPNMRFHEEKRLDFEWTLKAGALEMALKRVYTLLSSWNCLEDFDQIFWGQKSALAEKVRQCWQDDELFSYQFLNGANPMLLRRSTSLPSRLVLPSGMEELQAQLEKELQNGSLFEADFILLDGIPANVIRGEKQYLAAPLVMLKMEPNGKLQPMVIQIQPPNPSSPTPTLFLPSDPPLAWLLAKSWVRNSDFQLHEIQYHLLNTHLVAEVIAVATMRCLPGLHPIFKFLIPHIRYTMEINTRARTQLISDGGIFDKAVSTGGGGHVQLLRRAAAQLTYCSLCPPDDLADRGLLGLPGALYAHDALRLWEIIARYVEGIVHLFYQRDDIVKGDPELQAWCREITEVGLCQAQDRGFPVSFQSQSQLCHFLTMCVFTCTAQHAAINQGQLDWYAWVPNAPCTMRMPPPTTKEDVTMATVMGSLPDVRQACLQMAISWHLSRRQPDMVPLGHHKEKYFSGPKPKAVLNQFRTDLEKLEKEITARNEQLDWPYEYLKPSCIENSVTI
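Purified human 12hLO (150 nM final) in 25 mM Hepes, 0.01% Triton X-100, pH 7.0 was preincubated 15 min at room temperature with compound. Then 40 uM arachidonic acid was added, 30 min. Hydroperoxide was read by Fe-XO absorbance ratio 573/405 nm.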
* hit, by the source's call; i = inactive; ? = inconclusive; nt = not tested or not shown; ! = not active in a repeat; [ ] = dose if it differs, or a comment. The call rests on the fitted dose curve; in most records, active means well fitted curve in the direction sought with a large enough effect; inconclusive means small, poorly fitted or top-dose-only effect, or another doubt; inactive means no such curve, though single readings can be large; an effect the other way counts as inactive or inconclusive. On the % scale 0 is the no-effect control and ±100 the full control effect; potency means the concentration at half of the fitted maximal effect.

SMILES	ELG1 repair inh	Gal4-VP16 FLuc	TDP1 cell noCPT	DT40 TDP1 CPT	RORgamma inh	12-LOX inh
O=C(CCC(=O)Nc1ccc(Br)cc1)N/N=C/c1ccccc1F	1%	-2%	0%	6%	-11%	10%
CCC(CO)NS(=O)(=O)c1cc(-c2n[nH]c(=O)c3ccccc23)ccc1C (centres undefined)	nt	nt	nt	nt	nt	-58%
Cc1ccc([N+](=O)[O-])cc1NC(=S)NC(=O)CC(C)(C)C	8%	22µM*	-16%	-24%	6.3µM*	?
Nc1c(Cl)cc(-c2csc(NC(CO)c3nc4ccccc4n3CCOCCO)n2)cc1Cl (centres undefined)	nt	nt	?	?	nt	-3%
CCOC(=O)C1(Cc2cccc(Cl)c2)CCCN(C(=O)c2cc(C(C)C)nn2C)C1 (centres undefined)	-10%	3%	?	15µM*	?	114%
COc1cccc(/C=N/NC(=O)c2cnn(-c3ccccc3)c2N)c1	?	-5%	21µM*	?	29%	154%
O/N=C/c1ccc2cccc(O)c2n1	0%	?	6%	0%	11µM*	-21%
O=C(CCl)Nc1cccc(S(=O)(=O)N2CCCCCC2)c1	?	?	5.2µM*	4.1µM*	35µM*	-30%
CCOC(=O)c1ccc(NC(=O)CCCn2c(=O)c3cccn3c3cccnc32)cc1	nt	nt	18µM*	?	nt	?
NC(=O)C1CCN(Cc2nc3cc(Cl)ccc3c(=O)[nH]2)CC1	-4%	22%	-12%	-10%	-3%	13µM*
Cc1cc(C)c(NS(=O)(=O)c2cc(-c3cnc(C4CC4)o3)ccc2C)c(C)c1	nt	nt	?	-21%	nt	-3%
COc1cc2ccc(=O)oc2c(O)c1O	nt	1%	?	21µM*!	-33%	50%
COc1ccc(-n2c(COc3ccc(Cl)cc3)nnc2SCC(=O)C(C)(C)C)cc1	nt	nt	nt	nt	nt	1%
O=S(=O)(NCCc1nnc2ccc(SCc3cccc(F)c3)nn12)c1ccccc1	nt	nt	nt	nt	nt	39%
O=S(=O)(c1ccccc1C(F)(F)F)N1CC(c2nc(Cc3ccccc3)no2)C1	nt	nt	nt	nt	nt	26%
Cc1[nH]c2ccccc2c1C(=O)C(N)=O	nt	nt	nt	nt	nt	17%
CC1=C(C(=O)Nc2ccc(Cl)cc2)C(c2ccccc2C)n2ncc(C(=O)Nc3ccc(C)cc3)c2N1 (centres undefined)	nt	nt	7.3µM*	7.3µM*	nt	2%
O=C(NCC(c1ccco1)N1CCCCC1)c1cc2c(s1)CCCC2 (centres undefined)	-7%	nt	16µM*	18µM*	nt	304%
Cc1cc(C2CC(C(=O)NCc3ccco3)CN(C(=O)c3ccccc3)C2)ccc1F (centres undefined)	nt	nt	nt	nt	nt	-15%
CC[n+]1c(/C=C/c2ccc(OC(C)=O)c(OC)c2)ccc2ccccc21	?	-23%	18µM*	16µM*	-22%	?
COC(=O)c1ccc(Oc2ccc(C(=O)OC)cc2)cc1	nt	nt	nt	nt	nt	-17%
CCCCc1ccc(NC(=O)OC)cc1	?	0%	?	-3%	-7%	184%
Cc1ccc(-n2c(-c3ccccc3)c[nH]c2=S)cc1	0%	6.3µM*	-90%	?	2.2µM*	?
O=C(O)c1ccc(-n2nnc3ccccc32)c([N+](=O)[O-])c1	?	-16%	6%	7%	-14%	-12%
COc1ccc(CNC(=O)CC2CCCCN(C)C2=O)c(OC)c1 (centres undefined)	nt	nt	nt	nt	nt	30%
SMILES	ELG1 repair inh	Gal4-VP16 FLuc	TDP1 cell noCPT	DT40 TDP1 CPT	RORgamma inh	12-LOX inh
O=C(CN1C(=O)CSc2ccccc21)NOCc1ccccc1	nt	nt	nt	nt	nt	3%
O=C(Nc1cccnc1)c1cc2c(ccc3ccccc32)o1	nt	?	?	?	1.4µM*	nt
C[C@H](CO)N1C[C@H](C)[C@@H](CN(C)S(=O)(=O)c2ccc(F)cc2)Oc2ccc(NC(=O)C3CCCCC3)cc2C1=O	-3%	nt	16µM*	?	nt	-11%
O=C(Nc1cccc(Cl)c1)C1CCN(c2nc3ccccc3nc2C(F)(F)F)CC1	nt	nt	21µM*	?	nt	-27%
C=CCNC(=O)CN1CCN(c2nc(-c3ccccc3)nc3ccccc23)CC1	nt	nt	nt	nt	nt	4%
CCOC(=O)c1sc(-c2ccc(OC)c(OC)c2)cc1NC(=O)c1ccco1	nt	nt	nt	nt	nt	-28%
CCOc1cc(S(=O)(=O)N2CCN(CCO)CC2)ccc1Br	nt	nt	nt	nt	nt	-47%
CCn1c(=O)c(C(=O)NNC(=O)c2ccccc2Cl)c(O)c2ccccc21	11%	?	?	?	7.9µM*	27%
Cc1ccc(C)c(CSc2cn(CCNC(=O)c3ccccc3F)c3ccccc23)c1	nt	nt	?	?	nt	0%
Cn1c(=O)c2c(nc(N3CCCC3)n2CCc2ccccc2)n(C)c1=O	nt	nt	nt	nt	nt	-15%
COc1cccc(CNC(=O)N2CCc3c(sc4c3CCCC4)C2c2ccc(F)cc2)c1 (centres undefined)	nt	nt	15µM*	?	nt	-14%
COC(=O)COc1cc(OCC(=O)OC)c2c(-c3ccccc3)cc(=O)oc2c1	5%	nt	3%	-5%	nt	0%
CCN(Cc1cccc(S(=O)(=O)O)c1)c1ccc(C(=C2C=CC(=[N+](CC)Cc3cccc(S(=O)(=O)O)c3)C=C2)c2ccccc2S(=O)(=O)[O-])cc1	nt	nt	13µM*	2µM*	nt	nt
COc1ccc(S(=O)(=O)N2CCCCC2c2cc(C(=O)NCc3cccnc3)no2)cc1 (centres undefined)	nt	nt	?	29µM*	nt	-62%
O=C(CSc1ccccn1)N/N=C/c1ccccc1[N+](=O)[O-]	?	?	?	-1%	18%	9%
COc1ccc(-c2cn3c(n2)sc2cc(C(=O)Nc4ccc(F)cc4Cl)ccc23)cc1	nt	nt	?	?	nt	-2%
COC(=O)c1c(NC(=O)CN2C(=O)NC3(CCc4ccccc4C3)C2=O)sc2c1CCCCC2 (centres undefined)	5%	4%	26µM*	21µM*	5%	-5%
CCOC(=O)CC1C(=O)NCCN1C(=O)Nc1ccccc1 (centres undefined)	?	2%	-3%	3%	4%	150%
COC(=O)CCCC1=CC2=C(c3ccccc3)C(=O)C(C)(OC(=O)C3CCCC3)C(=O)C2=CN1Cc1ccco1 (centres undefined)	-4%	9%	?	-3%	-2%	0%
CCn1nccc1C(=O)N1CCCC2(C=Cc3ccccc3O2)CC1 (centres undefined)	nt	nt	nt	nt	nt	10%
